# Test results: article PMC7862700, “An all-to-all approach to the identification of sequence-specific readers for epigenetic DNA modifications on cytosine”
# Key:
# Test in all cases: DAPPL (digital affinity profiling via proximity ligation, sequencing); 10 mM Tris-HCl pH 7.5, 50 mM NaCl, 1 mM DTT, 4% glycerol, room temperature, 30 min; GST-TFs on glutathione beads, 16-mer random dsDNA library, 0.1% formaldehyde crosslink after washing; high values mean tight binding
# [1] = biological target: T1, FEV (Homo sapiens, UniProt Q99581 1-238); conditions: protein: recombinant; tags: N-terminal GST; dsDNA, one strand shown
# T1 sequence: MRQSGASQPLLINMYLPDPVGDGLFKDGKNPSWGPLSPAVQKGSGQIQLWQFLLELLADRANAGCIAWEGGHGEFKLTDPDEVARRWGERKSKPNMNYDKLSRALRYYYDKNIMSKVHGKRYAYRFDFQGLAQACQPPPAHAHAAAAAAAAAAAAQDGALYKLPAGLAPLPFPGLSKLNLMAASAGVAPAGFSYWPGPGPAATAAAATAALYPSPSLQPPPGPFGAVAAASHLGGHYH
# Summary of the method: (§1)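 Each value of binding signal is a hexamer's read frequency for a factor divided by the same hexamer's frequency in the tag-only sample. Barcoded, bead-captured GST fusions of human transcription factors made in yeast were pooled with that sample and incubated with 200 nmole of a random double-stranded 16-mer DNA library in Tris/NaCl/DTT/glycerol buffer at room temperature for 30 min. Washing, 0.1% formaldehyde crosslinking, proximity ligation, PCR and Illumina NextSeq500 sequencing followed.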
# [2] = biological target: ETV5 (Homo sapiens, UniProt P41161 1-510); conditions: protein: recombinant; tags: N-terminal GST; dsDNA, one strand shown
# Sequence of ETV5 (P41161 whole entry): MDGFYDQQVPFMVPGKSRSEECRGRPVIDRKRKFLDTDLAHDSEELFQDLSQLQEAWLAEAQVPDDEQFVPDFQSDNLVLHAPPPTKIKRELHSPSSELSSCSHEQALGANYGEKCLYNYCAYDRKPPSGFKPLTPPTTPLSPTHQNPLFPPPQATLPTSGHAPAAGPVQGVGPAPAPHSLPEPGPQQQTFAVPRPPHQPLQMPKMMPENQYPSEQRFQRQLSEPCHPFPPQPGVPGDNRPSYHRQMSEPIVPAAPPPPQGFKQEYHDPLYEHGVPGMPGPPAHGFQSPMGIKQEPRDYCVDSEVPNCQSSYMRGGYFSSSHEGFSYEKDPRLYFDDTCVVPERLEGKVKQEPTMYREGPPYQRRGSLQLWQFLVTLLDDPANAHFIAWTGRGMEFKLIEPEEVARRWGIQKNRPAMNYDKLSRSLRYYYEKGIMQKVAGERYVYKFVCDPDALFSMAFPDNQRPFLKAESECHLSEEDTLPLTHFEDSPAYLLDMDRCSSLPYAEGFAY
# Summary of the method: as §1
# [3] = biological target: HSF1 (Homo sapiens, UniProt Q00613 1-529); conditions: protein: recombinant; tags: N-terminal GST; chain copies: 3; dsDNA, one strand shown
# Sequence of HSF1 (Q00613 whole entry): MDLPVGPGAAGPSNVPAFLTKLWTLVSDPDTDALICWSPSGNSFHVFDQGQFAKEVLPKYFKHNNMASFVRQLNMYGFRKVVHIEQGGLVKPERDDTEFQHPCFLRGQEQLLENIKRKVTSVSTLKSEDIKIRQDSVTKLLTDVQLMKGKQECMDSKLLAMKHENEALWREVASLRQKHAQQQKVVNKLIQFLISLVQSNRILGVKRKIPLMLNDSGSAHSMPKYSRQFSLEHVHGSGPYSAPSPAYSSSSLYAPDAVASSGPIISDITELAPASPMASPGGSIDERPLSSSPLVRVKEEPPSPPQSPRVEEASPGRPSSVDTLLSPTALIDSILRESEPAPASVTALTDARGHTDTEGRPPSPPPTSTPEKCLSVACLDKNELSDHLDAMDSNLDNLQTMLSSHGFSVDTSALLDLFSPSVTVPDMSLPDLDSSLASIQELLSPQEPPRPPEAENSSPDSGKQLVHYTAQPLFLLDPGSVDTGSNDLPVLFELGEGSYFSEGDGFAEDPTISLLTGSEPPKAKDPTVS
# Summary of the method: as §1
# [4] = biological target: T2, SPIC (Homo sapiens, UniProt Q8N5J4 1-248); conditions: protein: recombinant; tags: N-terminal GST; dsDNA, one strand shown
# T2 sequence: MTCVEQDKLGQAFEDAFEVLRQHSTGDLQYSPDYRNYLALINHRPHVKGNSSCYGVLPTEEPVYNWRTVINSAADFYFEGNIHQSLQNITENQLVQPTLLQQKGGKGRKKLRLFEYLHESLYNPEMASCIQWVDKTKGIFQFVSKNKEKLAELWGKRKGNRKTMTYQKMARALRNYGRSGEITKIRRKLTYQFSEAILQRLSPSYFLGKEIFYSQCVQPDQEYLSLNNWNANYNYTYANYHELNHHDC
# Summary of the method: as §1
# [5] = biological target: ELF4 (Homo sapiens, UniProt Q99607 1-663); conditions: protein: recombinant; tags: N-terminal GST; dsDNA, one strand shown
# Sequence of ELF4 (Q99607 whole entry): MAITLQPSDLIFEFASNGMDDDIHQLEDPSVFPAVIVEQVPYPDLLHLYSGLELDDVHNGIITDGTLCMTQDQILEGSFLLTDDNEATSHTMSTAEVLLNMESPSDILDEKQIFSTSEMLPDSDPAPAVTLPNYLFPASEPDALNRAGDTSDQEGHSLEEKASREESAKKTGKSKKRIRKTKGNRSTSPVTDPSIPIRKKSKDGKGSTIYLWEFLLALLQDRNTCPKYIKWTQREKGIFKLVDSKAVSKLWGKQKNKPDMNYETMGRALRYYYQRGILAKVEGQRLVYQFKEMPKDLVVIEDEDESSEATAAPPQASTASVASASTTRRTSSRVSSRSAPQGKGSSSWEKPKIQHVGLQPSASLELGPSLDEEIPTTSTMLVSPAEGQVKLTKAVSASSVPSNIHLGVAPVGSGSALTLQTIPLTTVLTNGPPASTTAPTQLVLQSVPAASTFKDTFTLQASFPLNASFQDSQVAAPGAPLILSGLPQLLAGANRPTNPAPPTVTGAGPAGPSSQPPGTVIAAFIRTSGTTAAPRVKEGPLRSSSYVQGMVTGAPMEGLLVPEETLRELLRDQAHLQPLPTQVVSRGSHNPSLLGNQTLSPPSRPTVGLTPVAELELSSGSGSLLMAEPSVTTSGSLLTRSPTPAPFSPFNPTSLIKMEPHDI
# Summary of the method: as §1
# [6] = biological target: T3, ELK4 (Homo sapiens, UniProt P28324-2 1-405); conditions: protein: recombinant; tags: N-terminal GST; dsDNA, one strand shown
# T3 sequence: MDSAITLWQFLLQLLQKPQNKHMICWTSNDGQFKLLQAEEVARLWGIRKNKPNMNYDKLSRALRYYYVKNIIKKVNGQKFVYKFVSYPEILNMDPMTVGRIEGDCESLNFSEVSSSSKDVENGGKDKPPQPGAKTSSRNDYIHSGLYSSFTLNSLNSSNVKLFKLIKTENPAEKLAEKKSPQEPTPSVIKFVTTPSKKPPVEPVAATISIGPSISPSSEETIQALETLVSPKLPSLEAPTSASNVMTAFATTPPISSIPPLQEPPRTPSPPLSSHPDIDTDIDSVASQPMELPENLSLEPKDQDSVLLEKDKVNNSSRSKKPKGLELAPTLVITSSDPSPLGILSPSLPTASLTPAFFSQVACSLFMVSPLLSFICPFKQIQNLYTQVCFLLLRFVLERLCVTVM
# Summary of the method: as §1
# [7] = biological target: T4, ETV2 (Homo sapiens, UniProt O00321 1-342); conditions: protein: recombinant; tags: N-terminal GST; dsDNA, one strand shown
# T4 sequence: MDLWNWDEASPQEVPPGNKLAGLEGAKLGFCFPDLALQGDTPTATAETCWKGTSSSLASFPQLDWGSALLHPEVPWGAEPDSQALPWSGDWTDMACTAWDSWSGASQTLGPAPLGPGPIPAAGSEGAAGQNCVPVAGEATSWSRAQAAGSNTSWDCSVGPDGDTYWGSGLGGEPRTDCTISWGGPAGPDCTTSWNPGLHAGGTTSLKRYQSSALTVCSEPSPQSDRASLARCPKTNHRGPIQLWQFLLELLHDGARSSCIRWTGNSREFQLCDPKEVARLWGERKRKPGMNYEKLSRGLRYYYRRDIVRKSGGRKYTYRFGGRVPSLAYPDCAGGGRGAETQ
# Summary of the method: as §1
# [8] = biological target: T5, ELF3 (Homo sapiens, UniProt P78545 1-371); conditions: protein: recombinant; tags: N-terminal GST; dsDNA, one strand shown
# T5 sequence: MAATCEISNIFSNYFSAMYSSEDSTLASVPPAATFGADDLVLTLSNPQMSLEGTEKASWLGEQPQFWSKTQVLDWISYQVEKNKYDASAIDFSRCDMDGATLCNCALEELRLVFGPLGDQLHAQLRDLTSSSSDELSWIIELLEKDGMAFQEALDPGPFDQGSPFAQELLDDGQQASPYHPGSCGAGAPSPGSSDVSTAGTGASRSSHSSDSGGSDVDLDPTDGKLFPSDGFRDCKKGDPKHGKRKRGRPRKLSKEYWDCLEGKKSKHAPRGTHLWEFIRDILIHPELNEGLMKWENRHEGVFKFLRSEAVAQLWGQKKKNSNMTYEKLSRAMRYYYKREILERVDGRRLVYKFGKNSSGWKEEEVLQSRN
# Summary of the method: as §1
# [9] = biological target: CRX (Homo sapiens, UniProt O43186 1-299); conditions: protein: recombinant; tags: N-terminal GST; dsDNA, one strand shown
# Sequence of CRX (O43186 whole entry): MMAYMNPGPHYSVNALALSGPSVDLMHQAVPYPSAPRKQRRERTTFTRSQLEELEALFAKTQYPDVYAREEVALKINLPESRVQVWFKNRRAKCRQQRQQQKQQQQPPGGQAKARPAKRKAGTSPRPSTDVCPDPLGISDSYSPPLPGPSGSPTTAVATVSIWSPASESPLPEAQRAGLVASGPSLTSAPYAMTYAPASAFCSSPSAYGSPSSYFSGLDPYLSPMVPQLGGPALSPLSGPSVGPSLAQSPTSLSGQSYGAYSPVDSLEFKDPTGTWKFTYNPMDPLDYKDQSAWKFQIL
# Summary of the method: as §1
# [10] = biological target: ETV1 (Homo sapiens, UniProt P50549 1-477); conditions: protein: recombinant; tags: N-terminal GST; dsDNA, one strand shown
# Sequence of ETV1 (P50549 whole entry): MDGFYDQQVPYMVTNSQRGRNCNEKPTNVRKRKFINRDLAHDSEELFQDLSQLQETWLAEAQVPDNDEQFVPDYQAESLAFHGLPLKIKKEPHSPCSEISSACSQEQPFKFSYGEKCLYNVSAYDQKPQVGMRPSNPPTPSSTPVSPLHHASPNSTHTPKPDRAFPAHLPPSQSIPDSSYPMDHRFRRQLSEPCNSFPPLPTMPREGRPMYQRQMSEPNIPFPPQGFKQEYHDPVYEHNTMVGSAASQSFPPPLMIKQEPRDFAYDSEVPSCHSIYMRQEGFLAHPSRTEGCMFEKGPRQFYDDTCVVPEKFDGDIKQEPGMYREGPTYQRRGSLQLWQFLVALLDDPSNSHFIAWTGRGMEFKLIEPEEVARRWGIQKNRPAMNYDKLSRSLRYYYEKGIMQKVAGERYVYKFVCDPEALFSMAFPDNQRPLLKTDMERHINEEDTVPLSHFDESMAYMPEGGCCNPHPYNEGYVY
# Summary of the method: as §1
# [11] = biological target: T6, ERF (Homo sapiens, UniProt P50548 1-548); conditions: protein: recombinant; tags: N-terminal GST; dsDNA, one strand shown
# T6 sequence: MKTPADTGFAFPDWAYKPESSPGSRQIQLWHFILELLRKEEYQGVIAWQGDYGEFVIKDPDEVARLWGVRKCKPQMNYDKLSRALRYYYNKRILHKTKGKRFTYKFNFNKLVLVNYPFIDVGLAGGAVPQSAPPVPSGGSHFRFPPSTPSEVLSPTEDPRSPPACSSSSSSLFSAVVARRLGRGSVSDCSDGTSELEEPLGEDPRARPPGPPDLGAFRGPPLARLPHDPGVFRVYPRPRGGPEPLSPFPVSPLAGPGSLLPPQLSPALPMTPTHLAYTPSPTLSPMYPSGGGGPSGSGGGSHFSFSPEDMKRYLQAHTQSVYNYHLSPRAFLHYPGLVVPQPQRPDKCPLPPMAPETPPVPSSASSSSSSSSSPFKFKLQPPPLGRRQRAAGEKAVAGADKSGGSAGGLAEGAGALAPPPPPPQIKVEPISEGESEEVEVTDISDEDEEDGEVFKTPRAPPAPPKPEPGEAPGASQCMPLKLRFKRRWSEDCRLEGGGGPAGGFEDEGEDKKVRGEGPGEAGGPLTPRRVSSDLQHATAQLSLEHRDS
# Summary of the method: as §1
# [12] = biological target: T7, ETV3L (Homo sapiens, UniProt Q6ZN32 1-361); conditions: protein: recombinant; tags: N-terminal GST; dsDNA, one strand shown
# T7 sequence: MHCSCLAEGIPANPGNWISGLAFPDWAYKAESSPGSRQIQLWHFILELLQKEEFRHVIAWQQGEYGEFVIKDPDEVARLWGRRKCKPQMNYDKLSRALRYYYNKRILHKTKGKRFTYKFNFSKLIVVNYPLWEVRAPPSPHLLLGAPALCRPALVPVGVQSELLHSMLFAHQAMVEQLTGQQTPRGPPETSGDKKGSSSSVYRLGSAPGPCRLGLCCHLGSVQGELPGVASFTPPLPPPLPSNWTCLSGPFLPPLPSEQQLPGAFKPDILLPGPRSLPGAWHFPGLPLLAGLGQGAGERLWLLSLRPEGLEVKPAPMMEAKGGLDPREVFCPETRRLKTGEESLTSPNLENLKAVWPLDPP
# Summary of the method: as §1
# [13] = biological target: T8, ETS2 (Homo sapiens, UniProt P15036 1-469); conditions: protein: recombinant; tags: N-terminal GST; dsDNA, one strand shown
# T8 sequence: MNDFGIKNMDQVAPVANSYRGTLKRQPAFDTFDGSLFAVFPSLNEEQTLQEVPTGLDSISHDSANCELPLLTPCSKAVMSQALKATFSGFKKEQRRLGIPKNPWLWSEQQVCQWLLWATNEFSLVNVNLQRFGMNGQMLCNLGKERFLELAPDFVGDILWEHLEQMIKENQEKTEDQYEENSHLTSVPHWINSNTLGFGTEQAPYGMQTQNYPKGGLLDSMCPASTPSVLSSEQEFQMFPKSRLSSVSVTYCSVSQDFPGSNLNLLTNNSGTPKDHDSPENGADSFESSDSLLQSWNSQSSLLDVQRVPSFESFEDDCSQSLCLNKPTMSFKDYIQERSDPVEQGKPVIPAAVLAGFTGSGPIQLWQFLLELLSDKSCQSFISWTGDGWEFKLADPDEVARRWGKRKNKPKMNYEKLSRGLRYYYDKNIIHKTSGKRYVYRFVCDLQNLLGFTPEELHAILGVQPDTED
# Summary of the method: as §1
# [14] = biological target: T9, SPDEF (Homo sapiens, UniProt O95238 1-335); conditions: protein: recombinant; tags: N-terminal GST; dsDNA, one strand shown
# T9 sequence: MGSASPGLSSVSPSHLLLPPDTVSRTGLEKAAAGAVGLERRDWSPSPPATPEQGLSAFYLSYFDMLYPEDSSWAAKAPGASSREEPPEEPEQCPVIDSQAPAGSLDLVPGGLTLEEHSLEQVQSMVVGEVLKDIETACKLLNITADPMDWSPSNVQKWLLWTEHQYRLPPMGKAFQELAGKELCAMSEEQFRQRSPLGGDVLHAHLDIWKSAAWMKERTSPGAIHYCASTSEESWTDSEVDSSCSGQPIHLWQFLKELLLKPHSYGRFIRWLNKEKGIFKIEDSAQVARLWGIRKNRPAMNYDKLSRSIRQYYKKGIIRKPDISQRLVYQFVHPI
# Summary of the method: as §1
# [15] = biological target: T10, ETV7 (Homo sapiens, UniProt Q9Y603 1-341); conditions: protein: recombinant; tags: N-terminal GST; dsDNA, one strand shown
# T10 sequence: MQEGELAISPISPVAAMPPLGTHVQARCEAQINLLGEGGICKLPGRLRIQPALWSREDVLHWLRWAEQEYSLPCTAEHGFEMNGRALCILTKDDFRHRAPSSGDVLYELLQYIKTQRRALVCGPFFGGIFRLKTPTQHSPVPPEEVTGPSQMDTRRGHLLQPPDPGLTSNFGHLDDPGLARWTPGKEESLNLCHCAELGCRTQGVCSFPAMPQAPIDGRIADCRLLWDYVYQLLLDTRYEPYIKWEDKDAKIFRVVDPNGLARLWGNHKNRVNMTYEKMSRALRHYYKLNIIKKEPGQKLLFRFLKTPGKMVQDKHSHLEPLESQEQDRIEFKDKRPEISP
# Summary of the method: as §1
# [16] = biological target: T11, ELF5 (Homo sapiens, UniProt Q9UKW6-2 1-255); conditions: protein: recombinant; tags: N-terminal GST; dsDNA, one strand shown
# T11 sequence: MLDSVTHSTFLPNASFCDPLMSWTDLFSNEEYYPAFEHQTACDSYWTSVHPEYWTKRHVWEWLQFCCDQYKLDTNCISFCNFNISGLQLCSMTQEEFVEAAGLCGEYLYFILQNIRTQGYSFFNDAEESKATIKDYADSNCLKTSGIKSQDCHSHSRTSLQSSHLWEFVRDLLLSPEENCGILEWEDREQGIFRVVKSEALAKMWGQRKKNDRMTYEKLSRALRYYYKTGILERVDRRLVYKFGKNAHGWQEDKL
# Summary of the method: as §1
# [17] = biological target: T12, ETV3 (Homo sapiens, UniProt P41162-2 1-143); conditions: protein: recombinant; tags: N-terminal GST; dsDNA, one strand shown
# T12 sequence: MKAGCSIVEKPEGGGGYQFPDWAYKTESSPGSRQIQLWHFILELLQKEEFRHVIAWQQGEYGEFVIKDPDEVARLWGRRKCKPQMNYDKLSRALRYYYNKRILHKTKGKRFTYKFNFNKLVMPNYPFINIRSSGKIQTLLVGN
# Summary of the method: as §1
# [18] = biological target: ETV6 (Homo sapiens, UniProt P41212 1-452); conditions: protein: recombinant; tags: N-terminal GST; dsDNA, one strand shown
# Sequence of ETV6 (P41212 whole entry): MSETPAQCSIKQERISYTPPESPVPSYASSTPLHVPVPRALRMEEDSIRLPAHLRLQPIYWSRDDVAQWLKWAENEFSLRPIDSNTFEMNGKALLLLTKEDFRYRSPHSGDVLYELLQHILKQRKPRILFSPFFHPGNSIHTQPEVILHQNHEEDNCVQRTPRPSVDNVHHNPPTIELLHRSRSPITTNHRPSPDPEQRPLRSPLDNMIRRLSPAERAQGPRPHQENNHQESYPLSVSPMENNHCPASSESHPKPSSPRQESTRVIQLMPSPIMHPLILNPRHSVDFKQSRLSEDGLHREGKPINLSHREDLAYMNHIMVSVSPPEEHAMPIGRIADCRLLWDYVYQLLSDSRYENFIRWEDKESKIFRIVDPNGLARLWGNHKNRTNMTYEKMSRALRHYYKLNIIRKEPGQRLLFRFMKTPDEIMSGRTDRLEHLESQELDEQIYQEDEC
# Summary of the method: as §1
sequence,measurement,setting,value
CTACAT,binding signal,[1],"1.44 fold enrichment (6-mer frequency, TF over GST control)"
same,binding signal,[2],"1.45 fold enrichment (6-mer frequency, TF over GST control)"
same,binding signal,[3],"1.17 fold enrichment (6-mer frequency, TF over GST control)"
same,binding signal,[4],"1.51 fold enrichment (6-mer frequency, TF over GST control)"
same,binding signal,[5],"1.37 fold enrichment (6-mer frequency, TF over GST control)"
same,binding signal,[6],"1.33 fold enrichment (6-mer frequency, TF over GST control)"
same,binding signal,[7],"1.31 fold enrichment (6-mer frequency, TF over GST control)"
same,binding signal,[8],"1.28 fold enrichment (6-mer frequency, TF over GST control)"
same,binding signal,[9],"1.11 fold enrichment (6-mer frequency, TF over GST control)"
same,binding signal,[10],"1.41 fold enrichment (6-mer frequency, TF over GST control)"
same,binding signal,[11],"1.66 fold enrichment (6-mer frequency, TF over GST control)"
same,binding signal,[12],"1.41 fold enrichment (6-mer frequency, TF over GST control)"
same,binding signal,[13],"1.43 fold enrichment (6-mer frequency, TF over GST control)"
same,binding signal,[14],"1.5 fold enrichment (6-mer frequency, TF over GST control)"
same,binding signal,[15],"1.32 fold enrichment (6-mer frequency, TF over GST control)"
same,binding signal,[16],"1.53 fold enrichment (6-mer frequency, TF over GST control)"
same,binding signal,[17],"1.44 fold enrichment (6-mer frequency, TF over GST control)"
same,binding signal,[18],"1.43 fold enrichment (6-mer frequency, TF over GST control)"
